# Results as given in PubChem BioAssay AID485364 (National Center for Advancing Translational Sciences (NCATS), 2010).
# The campaign covered roughly 360,000 compounds. About 11,000 (3.1%) were called active. Roughly 4% stayed inconclusive and do not appear here. The full list was thinned out, with actives kept by preference. Unmarked numbers belong to inactive results. The call rests on the fitted dose curve; in most records, active means well fitted inhibition curve with a large enough effect; inconclusive means small, poorly fitted or top-dose-only effect; inactive means no such curve, though single readings can be large or run the other way.
# Target: Schistosoma mansoni thioredoxin glutathione reductase (TGR) (UniProt Q962Y6)
# Experiment: qHTS Assay for the Inhibitors of Schistosoma Mansoni Peroxiredoxins; further: nearly all actives have a fitted effect of over 60% in size
# Settings: purified TGR, DTNB reduction, TNB absorbance 405 nm; series mostly up to 114 µM; activity change, negative = inhibition: at the top concentration
# Summary of the method: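 TGR 20 nM + NADPH 100 uM (dispensed conc.), cpd preinc 15 min RT; start with NADPH (500 uM addition) then DTNB (15 mM addition). Kinetic TNB absorbance, 405 nm filter. Four-parameter Hill fit across titration.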
# On the % scale 0 is the no-effect control and ±100 the full control effect; potency means the concentration at half of the fitted maximal effect.
SMILES,"activity change, negative = inhibition",Potency
CCOC(=O)c1ccc(NC2=CC(c3ccc(OCC)cc3)N(c3ccc(C(=O)OCC)cc3)C2=O)cc1 (configuration not stated),-0.96%,–
CCCC(=O)NC(=S)Nc1ccc(CN2CCOCC2)cc1,0%,–
O=C(NCc1ccco1)c1ccc(Cn2c(=O)c3sccc3n(Cc3ccc(F)cc3)c2=O)cc1,1.62%,–
O=C(Cn1c(-c2cccs2)cc2ccccc21)NCCc1ccc(Cl)cc1,-1.12%,–
Cc1cccc(CC(=O)Nc2cccc(-c3cn4cccnc4n3)c2)c1,8.23%,–
Cc1cccc(-n2ccnc2SCC(=O)Nc2cccc3ccccc23)c1C,-0.262%,–
CC(=O)c1ccc(NC(=O)CSc2c(C(C)C)cnc3c2c(=O)n(C)c(=O)n3C)cc1,-3.63%,–
COc1ccc(S(=O)(=O)NCc2cccn2Cc2cccc(C)c2)cc1Cl,-25%,–
O=C(/C=C/c1ccccc1Cl)Nc1ccc(S(=O)(=O)Nc2ncccn2)cc1,6.23%,–
CCc1cccc(C)c1NC(=O)CSc1nnc(-c2ccco2)n1N,1.38%,–
CCOc1ccc(CC(=O)NCCc2csc3nc(-c4ccccc4F)nn23)cc1,-10.2%,–
CC/C(O)=N\S(=O)(=O)c1ccc(N=NN(C)C)cc1,9.42%,–
CC(C)(C)OC(=O)N1CCC(c2c(C(=O)NCc3ccccn3)cnn2-c2ccc(F)cc2)CC1,25.3%,–
Cc1nc(-c2ccc(Cl)cc2)sc1C(=O)CBr,–,39.8 µM (active)
Cc1ccc(NC(=O)CCCn2c(=O)c3cccn3c3ccccc32)cc1Cl,-2.7%,–
Cc1cc(=O)[nH]c(N/N=C/c2c(C)nn(-c3ccccc3Cl)c2Cl)n1,-10.1%,–
CCOC(=O)c1ccccc1NC(=O)CC1Nc2ccccc2NC1=O (configuration not stated),–,39.8 µM (active)
CCc1nn(CC(=O)Nc2cc(C)cc(C)c2)c(=O)c2cc3sccc3n12,-2.35%,–
CSc1oc(-c2cccs2)nc1S(=O)(=O)c1ccc(Br)cc1,-4.01%,–
CCc1cccc(NC(=O)c2cc(-c3ccccc3)n[nH]2)c1,-7.19%,–
COc1ccccc1CNC(=O)c1ccc(CS(=O)c2ccccc2Cl)o1 (configuration not stated),-24.7%,–
O=C(Nc1ccc(Br)cc1)c1cc2nc(-c3ccccc3)cc(-c3ccccc3)n2n1,6.76%,–
CCC1=C/C(=C\c2ccc3c(c2)OCO3)C(=O)S1,–,28.2 µM (active)
COC(=O)c1ccccc1NC(=S)NC(=O)c1ccccc1F,–,22.4 µM (active)
C=CCNc1cnn(-c2ccc(C)cc2)c(=O)c1Cl,8.88%,–

SMILES,"activity change, negative = inhibition",Potency
C(=N\Nc1ccc2ccccc2n1)/c1ccc2c(c1)OCO2,0.889%,–
Cc1cccc(NC(=O)CSc2nc3c([nH]c4ccccc43)c(=O)n2-c2cc(C)cc(C)c2)c1,4.01%,–
CC(=O)Oc1cccc(N2C(=O)CC(Nc3ccc(N4CCOCC4)cc3)C2=O)c1 (configuration not stated),–,22.4 µM (active)
COc1ccccc1NC(=O)c1cc(S(=O)(=O)NCCc2ccccc2)ccc1F,1.29%,–
Cc1oc(-c2ccccc2F)nc1CN1CCC(C(=O)NCCc2ccc(Cl)cc2)CC1,-0.147%,–
CN(C)S(=O)(=O)c1cccc(NC(=O)COC(=O)/C=C/c2cccs2)c1,-1.01%,–
Clc1ccccc1CSc1nncn2c1cc1occc12,-12.1%,–
Cc1ccccc1CSc1nc(-c2ccccc2)nc2c1Cc1c(CO)cnc(C)c1O2,–,39.8 µM (active)
CCCC(O)(CCC)C(=O)NN(C(=O)CCl)c1cccc(C)c1,–,25.1 µM (active)
Cc1cc(C)c2nc(N(CCN(C)C)C(=O)/C=C/c3cccs3)sc2c1,-18%,–
O=C(CSc1nccn1C1CCCC1)Nc1cc(C(F)(F)F)ccc1Cl,6.6%,–
NS(=O)(=O)c1ccc2nc(NC(=O)COc3ccccc3)sc2c1,0.388%,–
COc1ccccc1/C=C/C(=O)NC1CC2CCC1C2 (configuration not stated),-1.68%,–
O=C(CC1C(=O)NCCN1Cc1ccc(-c2ccccc2)cc1)NCC1CCOCC1 (configuration not stated),-27.6%,–
CCOC(=O)C(C(=O)OCC)C(C#N)c1ccccc1 (configuration not stated),-0.421%,–
CSc1cccc(NC(=O)CN2C(=O)CCc3cc(S(=O)(=O)N4CCCCC4)ccc32)c1,0.0354%,–
Cc1cc(F)ccc1NC1(c2ccccc2)C(=O)c2ccccc2C1=O,–,inactive
CCOC(=O)c1sc(NC(=O)CCN2CCOCC2)c(C(=O)OCC)c1C,-3.18%,–
Cc1ccc(NC(=O)/C(=C\c2ccccc2)NC(=O)c2ccco2)cc1,-2.41%,–
O=C(O)CCC(=O)N(Cc1ccccc1)Cc1ccccc1,-7.7%,–
O=C(Nc1ccc(F)cc1)C1CCN(C(=O)c2ccc([N+](=O)[O-])cc2)CC1,3.63%,–
CCCn1c2ccccc2c2cnn(CC(=O)NCCCOC(C)C)c(=O)c21,-2.21%,–
COc1cc(CC(=O)N/N=C/c2ccccc2)c([N+](=O)[O-])cc1OC,-4.34%,–
CCc1ccc(CNC(=O)c2cc3cc4ccc(OC)cc4nc3o2)cc1,15%,–
Cn1c(=O)n(Cc2c(F)cccc2Cl)c(=O)c2c1nc1n2CCN1c1ccc(F)cc1,12.7%,–

SMILES,"activity change, negative = inhibition",Potency
COCC(C)n1c(C)cc(C(=O)COc2ccc(C)nc2[N+](=O)[O-])c1C (configuration not stated),59.1%,–
CON(C)S(=O)(=O)c1ccc2c(c1)NC(=O)C1CCCN21 (configuration not stated),–,12.6 µM (active)
CCCCn1c(=O)c2oc3ccccc3c2n(CC(=O)Nc2ccccc2OC)c1=O,9.58%,–
CCOc1ccc2nc(N3CCC(C(=O)Nc4cc(C)ccc4C)CC3)sc2c1,4.2%,–
C=CCNC(=O)CSc1nc2scc(-c3ccco3)c2c(=O)n1CC=C,–,39.8 µM (active)
Cc1ccc(CN2CCN(Cc3cn(C)nc3-c3ccccc3)CC2CCO)o1 (configuration not stated),-32.4%,–
CCCSc1nc2sc3c(c2c(=O)n1-c1cccc(Br)c1)CC(C)(C)OC3,7.71%,–
COc1ccc(NC(=O)COCc2cc(-c3ccco3)on2)cc1,0.166%,–
COc1cccc(CNC(=O)Cn2c(=O)c3cccn3c3ccc(F)cc32)c1OC,6.91%,–
O=C(OCC(=O)c1c[nH]c2ccccc12)c1cccc(O)c1,1.01%,–
NC(=O)CSc1oc(-c2cccs2)nc1S(=O)(=O)c1ccccc1,-20.4%,–
Cc1ccc(OCC(=O)Nc2ccc(Cl)c(-c3nc4ccccc4[nH]3)c2)cc1C,1.61%,–
Cc1coc2c(O)cc3c(c12)OC1(N2CCCCC2)C(=O)NCCCC31 (configuration not stated),–,17.8 µM (active)
COc1ccc(/C=C(/NC(=O)c2ccccc2)C(=O)Nc2cccc(C(=O)O)c2)cc1,-14.6%,–
Cc1ccc(OCc2nnc(SC3CCc4ccccc4C3=O)n2C)cc1 (configuration not stated),–,17.8 µM (active)
COc1cc2c(=O)c(S(=O)(=O)c3ccc(C(C)C)cc3)cn(Cc3ccccc3C)c2cc1OC,-0.789%,–
Cc1c2cnn(CC(=O)NCc3ccccn3)c(=O)c2c(C)n1Cc1ccc(Cl)cc1,–,44.7 µM (active)
CC(OC(=O)CN1C(=O)COc2ccccc21)C(=O)NCc1ccc(F)cc1 (configuration not stated),5.02%,–
CC(C)c1ccc(NC(=O)Cn2c3ncccc3c(=O)n2-c2ccccc2)cc1,-12%,–
CCOC(=O)/C=C/C(=O)OCC(=O)NC(c1ccccc1)c1ccccc1,–,15.8 µM (active)
CCOc1ccccc1-c1cc(C(=O)N2CCOCC2)c2ccccc2n1,6.44%,–
Cc1ccc(OCC(=O)c2cc(C)n(Cc3ccco3)c2C)c([N+](=O)[O-])n1,–,35.5 µM (active)
Cn1c(=O)[nH]c(=O)c2c1nc(NCCc1ccccc1)n2Cc1ccc(F)cc1,1.08%,–
O=C(CCS(=O)(=O)c1ccccc1)Nc1nc2c(s1)CCCC2,–,50.1 µM (active)
Cc1cc(OC(C)C(=O)Nc2sc3c(c2C(N)=O)CCCC3)ccc1Cl (configuration not stated),11.2%,–

SMILES,"activity change, negative = inhibition",Potency
O=C(CSc1oc(-c2ccc(F)cc2)nc1S(=O)(=O)c1ccc(Br)cc1)NC1CCCCC1,-5.14%,–
COc1ccc(S(=O)(=O)/N=C2\C=C(NS(=O)(=O)c3ccccc3)C(=O)c3ccccc32)cc1,–,35.5 µM (active)
Cc1oc2cc(Br)c(O)c(Br)c2c1C(=O)c1ccccc1,–,15.8 µM (active)
Cc1ccccc1CN1C[C@@H]2C[C@@H](c3ccc4nsnc4c3)N3CCC[C@@]23C1=O,-34%,–
COc1ccc(C(=O)NCC(=O)N/N=C/c2ccc([N+](=O)[O-])o2)cc1OC,–,17.8 µM (active)
O=C(CNC(=O)c1ccccc1)Oc1ccc([N+](=O)[O-])cc1,–,11.2 µM (active)
CC(C)(C)c1ccc(C(=O)Nc2ccc3c(c2)CCCN3C(=O)c2cccs2)cc1,-3.61%,–
Cc1ccc(/C=C(\C#N)C(=O)Nc2cc(C)ccc2C)cc1,9.44%,–
CCC(CC)NC(=O)/C=C/c1cccc([N+](=O)[O-])c1,-7.28%,–
C=CCn1c(SCC(=O)NCCCO)nc2sc3c(c2c1=O)CCC3,-6.99%,–
Cc1ccccc1Nc1nn2c(=O)c3ccc(C(=O)NCCc4ccc(Cl)cc4)cc3nc2s1,-12.3%,–
COc1cc(N2C(=O)CSC2=S)cc(OC)c1OC,12.2%,–
CCOC(=O)COc1nc(C)cc(C(F)(F)F)c1C#N,18%,–
Cc1cccc(Cc2c(C)nc3nc(SCc4ccccc4Cl)nn3c2C)c1,1.03%,–
Cc1ccn(C(CC(=O)c2ccc(Br)cc2)C(=O)O)n1 (configuration not stated),–,8.91 µM (active)
CC(C)(C)c1ccc(C(=O)NNC(=O)Cc2ccccc2)cc1,4.42%,–
O=C(NC(=S)NC1CCSC1=O)c1ccccc1F (configuration not stated),2.76%,–
C/C(CCC(=O)OC[C@H]1O[C@H](C#Cc2ccccc2)C=C[C@@H]1Oc1ccc(C)cc1)=N\OC[C@@H](O)[C@H]1O[C@@H]2OC(C)(C)O[C@@H]2[C@H]1O,–,2.51 µM (active)
CCOC(=O)C1CCCN(C(=O)c2cccc(S(=O)(=O)N3CCOCC3)c2)C1 (configuration not stated),-2.13%,–
COc1ccc(-c2nc3ccc(C(=O)NCc4ccc(C)cc4)cc3nc2-c2ccc(OC)cc2)cc1,7.37%,–
O=C(CSc1nccn1-c1ccc(F)cc1)Nc1cccc2ccccc12,-0.677%,–
Oc1ccc2ccccc2c1N=Nc1nccs1,–,17.8 µM (active)
